Data: publication PMC4336329 (PLoS ONE, 2015)
Hit rate of the full screen: of about 310,000 compounds, about 14,000 (4.5%) showed an effect of 50% or more. The effect is printed as a negative number. Shown is part of a subset that was picked to be rich in strong results.

molecular target: human ether-à-go-go-related gene (hERG) potassium channel (human, UniProt Q12809); assay: primary screen, population patch clamp on CHO cells stably expressing hERG; higher = less effect of the substance
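Note: peak tail current of the secondary pulse compared with the same well before compound.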

human ether-à-go-go-related gene (hERG) potassium channel, sequence (Q12809 whole entry, looked up): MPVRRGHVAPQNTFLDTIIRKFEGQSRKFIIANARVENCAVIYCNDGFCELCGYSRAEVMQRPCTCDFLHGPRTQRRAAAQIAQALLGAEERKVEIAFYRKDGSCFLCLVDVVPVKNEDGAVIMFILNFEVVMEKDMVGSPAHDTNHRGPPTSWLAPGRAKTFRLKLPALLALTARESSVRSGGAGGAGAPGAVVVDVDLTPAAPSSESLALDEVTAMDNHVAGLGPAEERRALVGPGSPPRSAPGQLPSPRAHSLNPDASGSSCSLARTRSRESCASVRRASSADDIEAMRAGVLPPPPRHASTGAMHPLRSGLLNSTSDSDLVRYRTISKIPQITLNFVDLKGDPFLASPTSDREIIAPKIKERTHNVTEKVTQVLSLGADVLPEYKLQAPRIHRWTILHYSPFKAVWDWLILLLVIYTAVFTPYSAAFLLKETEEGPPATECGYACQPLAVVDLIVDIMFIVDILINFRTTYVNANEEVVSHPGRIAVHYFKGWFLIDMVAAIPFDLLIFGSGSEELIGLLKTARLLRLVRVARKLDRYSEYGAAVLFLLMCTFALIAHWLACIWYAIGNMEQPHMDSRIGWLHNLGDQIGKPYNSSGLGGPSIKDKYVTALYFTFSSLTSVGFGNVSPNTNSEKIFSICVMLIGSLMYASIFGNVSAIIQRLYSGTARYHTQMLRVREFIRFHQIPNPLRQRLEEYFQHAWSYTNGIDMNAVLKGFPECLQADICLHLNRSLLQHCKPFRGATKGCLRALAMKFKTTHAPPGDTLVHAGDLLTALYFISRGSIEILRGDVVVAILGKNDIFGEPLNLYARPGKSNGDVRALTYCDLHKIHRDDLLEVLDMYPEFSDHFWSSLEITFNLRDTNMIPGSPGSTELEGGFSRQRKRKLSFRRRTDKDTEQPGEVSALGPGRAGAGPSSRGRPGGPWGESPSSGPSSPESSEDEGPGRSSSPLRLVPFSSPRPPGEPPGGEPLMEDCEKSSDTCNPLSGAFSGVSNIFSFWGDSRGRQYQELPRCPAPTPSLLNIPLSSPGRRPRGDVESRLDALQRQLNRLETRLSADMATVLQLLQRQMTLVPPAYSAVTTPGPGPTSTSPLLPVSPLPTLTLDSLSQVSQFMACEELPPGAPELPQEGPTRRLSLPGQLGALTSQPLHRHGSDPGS

| Compound | hERG current change (%, negative = inhibition) at 10uM [%] |
| --- | --- |
| Cc1ccc(C(O)(CNCc2ccccc2)c2ccccc2)cc1 (stereo not shown) | -33.9 |
| O=C(CSc1nnc2ccc(-c3ccccn3)nn12)Nc1ccc(F)cc1F | -18 |
| O=C(NCCNC(=O)c1cnccn1)c1ccc(Cl)c(Cl)c1 | -13.3 |
| FC(F)(F)c1ccccc1Nc1nccs1 | -16.1 |
| COCCOc1cc(N)c(Cl)cc1Cl | 15.5 |
| Cc1cc(C)c2[nH]c(C(=O)N3CCC(n4nccc4NC(=O)C4CC4)CC3)c(C)c2c1 | -44.6 |
| Cc1cc(C(=O)OCC(=O)NCc2ccc3c(c2)OCO3)c2ccccc2n1 | -27.5 |
| CCOc1ccc(-n2ccc(=O)c(C(=O)Nc3ccc(S(=O)(=O)Nc4ncccn4)cc3)n2)cc1 | 7.22 |
| Cc1ccccc1NC(=O)C1C2CCCCC21 (stereo not shown) | 6.99 |
| Cc1c(C)n(C)c2ccc(C(=O)NCCCN3CCN(c4ccccc4F)CC3)cc12 | -54.2 |
| COc1ccc(OC)c(N2CC(O)(c3cccs3)[N+]3=C2SCCC3)c1.[Br-] (stereo not shown) | -50.5 |
| Cl.NC(=NCCc1ccccc1)NC(=O)c1cc(Cl)ccc1O | -2.39 |
| O=C(NCc1ccc(F)cc1)c1ccc2c(=O)n3c(nc2c1)CCCCC3 | -36.7 |
| CCCCc1ccc(NC(=O)C(=O)NCCN2CCN(Cc3ccc([N+](=O)[O-])cc3)CC2)cc1 | -66.7 |
| CCCc1[nH]n(-c2ccc(F)cc2)c(=O)c1C=Nc1ccc(C)cc1 | 4.95 |
| COc1ccc(NC(=O)C2CCN(C(=O)Nc3ccccc3)CC2)cc1S(=O)(=O)N(C)C | 12.5 |
| Cc1ccc(C(=O)Nc2ccc(C)c(S(=O)(=O)N3CCOCC3)c2)c(C)c1 | -51 |
| C=CCn1c(SCC(N)=O)nc2nc3c(cc2c1=O)COC(C)(C)C3 | 4.77 |
| CCCC(C)NC(=O)Cc1ccccc1[N+](=O)[O-] (stereo not shown) | 2.52 |
| CC1CCC(C(C)C)C(OCC(O)CN2CCN(Cc3ccccc3)CC2)C1.Cl (stereo not shown) | -66.5 |
| CNc1cnn(-c2ccc(C)cc2)c(=O)c1Sc1ccc(C)cc1 | -8.7 |
| Cc1nn(-c2ccccc2)c(Cl)c1/C=N\NC(=O)c1cnccn1 | -5 |
| O=C(NCC1CCCO1)C1CCN(C2CCN(Cc3ccco3)CC2)CC1 (stereo not shown) | -51 |
| Cn1c(SCc2ccc(Cl)cc2)nnc1-c1ccc2nonc2c1 | 0.685 |
| O=C1C2C3C=CC(C4CC34)C2C(=O)N1CCc1ccccc1 (stereo not shown) | 3.23 |
